{
  "source": "the supplement of paper PMC9492666",
  "note": "Counter-ions that a name gives are not always drawn.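 Further: viability read by CCK-8 kit in 96-well plates, part of a combination screen pairing lipid-metabolism-targeting compounds with erastin.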",
  "data": [
    {"test_system": "HCC1937", "test": "relative cell viability, compound + erastin, vs DMSO (fraction of DMSO control); higher = less growth inhibition", "conditions": "72 h", "values": [
      {"smiles": "O=C(O)C(=O)Nc1sc2c(c1C(=O)O)CCNC2", "note": "+ CCOc1ccccc1-n1c(C(C)N2CCN(C(=O)COc3ccc(Cl)cc3)CC2)nc2ccccc2c1=O [erastin]", "relative cell viability": 0.755},
      {"smiles": "COc1ccc(-c2cc(=O)c3c(O)c(OC)c(O)cc3o2)cc1OC", "note": "[Eupatilin] + CCOc1ccccc1-n1c(C(C)N2CCN(C(=O)COc3ccc(Cl)cc3)CC2)nc2ccccc2c1=O [erastin]", "relative cell viability": 0.431},
      {"smiles": "CCCCCCCCCCCC1=C(O)C(=O)C=C(O)C1=O", "note": "[Embelin] + CCOc1ccccc1-n1c(C(C)N2CCN(C(=O)COc3ccc(Cl)cc3)CC2)nc2ccccc2c1=O [erastin]", "relative cell viability": 0.72}
    ]},
    {"test_system": "MDA-MB-231", "test": "relative cell viability, compound + erastin, vs DMSO (fraction of DMSO control); higher = less growth inhibition", "conditions": "72 h", "values": [
      {"smiles": "COc1cccc(-n2c(=O)[nH]c3cc(Cl)n(-c4ccc(-c5cccc(OC)c5O)cc4)c3c2=O)c1", "note": "+ CCOc1ccccc1-n1c(C(C)N2CCN(C(=O)COc3ccc(Cl)cc3)CC2)nc2ccccc2c1=O [erastin]", "relative cell viability": 0.852},
      {"smiles": "COc1ccc(C2(CNC(=O)c3ccc(NC(=O)c4ccco4)cc3)CCOCC2)cc1", "note": "+ CCOc1ccccc1-n1c(C(C)N2CCN(C(=O)COc3ccc(Cl)cc3)CC2)nc2ccccc2c1=O [erastin]", "relative cell viability": 0.728},
      {"smiles": "COc1ccc(C(=O)/C=C/c2ccccc2)cc1", "note": "[4'-Methoxychalcone] + CCOc1ccccc1-n1c(C(C)N2CCN(C(=O)COc3ccc(Cl)cc3)CC2)nc2ccccc2c1=O [erastin]", "relative cell viability": 0.54},
      {"smiles": "CC(C)C1=CC2=CC[C@@H]3[C@](C)(CCC[C@@]3(C)C(=O)O)[C@H]2CC1", "note": "[Abietic Acid] + CCOc1ccccc1-n1c(C(C)N2CCN(C(=O)COc3ccc(Cl)cc3)CC2)nc2ccccc2c1=O [erastin]", "relative cell viability": 1.04},
      {"smiles": "C[C@H](CCC(=O)O)[C@H]1CC[C@H]2[C@@H]3C[C@H](O)[C@@H]4C[C@H](O)CC[C@]4(C)[C@H]3CC[C@]12C", "note": "[Hyodeoxycholic acid] + CCOc1ccccc1-n1c(C(C)N2CCN(C(=O)COc3ccc(Cl)cc3)CC2)nc2ccccc2c1=O [erastin]", "relative cell viability": 0.881},
      {"smiles": "CC1(N)CCN(c2cnc(-c3cccc(Cl)c3Cl)c(N)n2)CC1", "note": "[SHP099 hydrochloride] + CCOc1ccccc1-n1c(C(C)N2CCN(C(=O)COc3ccc(Cl)cc3)CC2)nc2ccccc2c1=O [erastin]", "relative cell viability": 0.647},
      {"smiles": "N[C@@H](Cc1c[nH]cn1)C(=O)O", "note": "[histidine] + CCOc1ccccc1-n1c(C(C)N2CCN(C(=O)COc3ccc(Cl)cc3)CC2)nc2ccccc2c1=O [erastin]", "relative cell viability": 0.706},
      {"smiles": "CC(C)CCC[C@@H](C)[C@H]1CC[C@H]2[C@@H]3CC=C4C[C@@H](O)CC[C@]4(C)[C@H]3CC[C@]12C", "note": "[Cholesterol] + CCOc1ccccc1-n1c(C(C)N2CCN(C(=O)COc3ccc(Cl)cc3)CC2)nc2ccccc2c1=O [erastin]", "relative cell viability": 0.953},
      {"smiles": "Cc1nc(-c2nc(-c3ccc(OC(F)(F)F)cc3)no2)nn1Cc1cccc(N2CCC(S(C)(=O)=O)CC2)c1", "note": "+ CCOc1ccccc1-n1c(C(C)N2CCN(C(=O)COc3ccc(Cl)cc3)CC2)nc2ccccc2c1=O [erastin]", "relative cell viability": 0.621},
      {"smiles": "CCC(=O)O[C@]1(C(=O)CCl)[C@@H](C)C[C@H]2[C@@H]3C[C@H](F)C4=CC(=O)C=C[C@]4(C)[C@@]3(F)[C@@H](O)C[C@@]21C", "note": "[Halobetasol Propionate] + CCOc1ccccc1-n1c(C(C)N2CCN(C(=O)COc3ccc(Cl)cc3)CC2)nc2ccccc2c1=O [erastin]", "relative cell viability": 0.973},
      {"smiles": "Nc1ccc(C(=O)O)c(O)c1", "note": "[Aminopar] + CCOc1ccccc1-n1c(C(C)N2CCN(C(=O)COc3ccc(Cl)cc3)CC2)nc2ccccc2c1=O [erastin]", "relative cell viability": 0.664},
      {"smiles": "COC(=O)c1sccc1S(=O)(=O)Nc1ccc(Nc2ccccc2)cc1OC", "note": "+ CCOc1ccccc1-n1c(C(C)N2CCN(C(=O)COc3ccc(Cl)cc3)CC2)nc2ccccc2c1=O [erastin]", "relative cell viability": 1.1},
      {"smiles": "CC1=C(/C=C/C(C)=C/C=C/C(C)=C/C=C/C=C(C)/C=C/C=C(C)/C=C/C2=C(C)C(=O)[C@@H](O)CC2(C)C)C(C)(C)C[C@H](O)C1=O", "note": "[Astaxanthin] + CCOc1ccccc1-n1c(C(C)N2CCN(C(=O)COc3ccc(Cl)cc3)CC2)nc2ccccc2c1=O [erastin]", "relative cell viability": 1.56},
      {"smiles": "CN(C)C(=N)NC(=N)N", "note": "[Metformin hydrochloride] + CCOc1ccccc1-n1c(C(C)N2CCN(C(=O)COc3ccc(Cl)cc3)CC2)nc2ccccc2c1=O [erastin]", "relative cell viability": 1.03},
      {"smiles": "CCCCCCCCCCC#CC#CCCCCCCCCC(=O)O", "note": "[10,12-Tricosadiynoic acid] + CCOc1ccccc1-n1c(C(C)N2CCN(C(=O)COc3ccc(Cl)cc3)CC2)nc2ccccc2c1=O [erastin]", "relative cell viability": 0.627},
      {"smiles": "Cc1cc(SCc2sc(-c3ccc(C(F)(F)F)cc3)nc2C)ccc1OCC(=O)O", "note": "+ CCOc1ccccc1-n1c(C(C)N2CCN(C(=O)COc3ccc(Cl)cc3)CC2)nc2ccccc2c1=O [erastin]", "relative cell viability": 0.558},
      {"smiles": "O=C(Oc1ccc([N+](=O)[O-])cc1)N1CCN(Cc2cccc(Oc3ccccc3)c2)CC1", "note": "+ CCOc1ccccc1-n1c(C(C)N2CCN(C(=O)COc3ccc(Cl)cc3)CC2)nc2ccccc2c1=O [erastin]", "relative cell viability": 0.312},
      {"smiles": "CSc1ccc(C(=O)/C=C/c2cc(C)c(OC(C)(C)C(=O)O)c(C)c2)cc1", "note": "[Elafibranor] + CCOc1ccccc1-n1c(C(C)N2CCN(C(=O)COc3ccc(Cl)cc3)CC2)nc2ccccc2c1=O [erastin]", "relative cell viability": 0.602},
      {"smiles": "Cc1nc2ccc(C(=O)N3CCC4(CC3)CC(=O)c3c(cnn3C(C)C)C4)cc2[nH]1", "note": "+ CCOc1ccccc1-n1c(C(C)N2CCN(C(=O)COc3ccc(Cl)cc3)CC2)nc2ccccc2c1=O [erastin]", "relative cell viability": 0.733},
      {"smiles": "CCCCCCCCCCC[C@@H](C[C@@H]1OC(=O)[C@H]1CCCCCC)OC(=O)[C@H](CC(C)C)NC=O", "note": "[Orlistat] + CCOc1ccccc1-n1c(C(C)N2CCN(C(=O)COc3ccc(Cl)cc3)CC2)nc2ccccc2c1=O [erastin]", "relative cell viability": 0.52},
      {"smiles": "COc1cc(N2CCN(C)CC2)ccc1Nc1ncc2c(n1)N(C1CCC1)C(=O)N(c1c(C)cccc1C)C2", "note": "+ CCOc1ccccc1-n1c(C(C)N2CCN(C(=O)COc3ccc(Cl)cc3)CC2)nc2ccccc2c1=O [erastin]", "relative cell viability": 0.586},
      {"smiles": "Cc1c(C(=O)NN2CCCCC2)nn(-c2ccc(Cl)cc2Cl)c1-c1ccc(Cl)cc1", "note": "[Rimonabant] + CCOc1ccccc1-n1c(C(C)N2CCN(C(=O)COc3ccc(Cl)cc3)CC2)nc2ccccc2c1=O [erastin]", "relative cell viability": 0.273},
      {"smiles": "CC(C)(O)c1ccccc1CC[C@@H](SCC1(CC(=O)O)CC1)c1cccc(/C=C/c2ccc3ccc(Cl)cc3n2)c1", "note": "[Montelukast] + CCOc1ccccc1-n1c(C(C)N2CCN(C(=O)COc3ccc(Cl)cc3)CC2)nc2ccccc2c1=O [erastin]", "relative cell viability": 0.829},
      {"smiles": "O=C(O)C(O)Cc1ccc(O)c(O)c1", "note": "(configuration not stated) [Sodium Danshensu] + CCOc1ccccc1-n1c(C(C)N2CCN(C(=O)COc3ccc(Cl)cc3)CC2)nc2ccccc2c1=O [erastin]", "relative cell viability": 0.968},
      {"smiles": "Cc1coc2c1C(=O)C(=O)c1c-2ccc2c(C)cccc12", "note": "[Tanshinone I] + CCOc1ccccc1-n1c(C(C)N2CCN(C(=O)COc3ccc(Cl)cc3)CC2)nc2ccccc2c1=O [erastin]", "relative cell viability": 0.396},
      {"smiles": "O=C(O)CCCc1cc2cc(Cl)ccc2n1S(=O)(=O)c1ccc2ncsc2c1", "note": "[Lanifibranor] + CCOc1ccccc1-n1c(C(C)N2CCN(C(=O)COc3ccc(Cl)cc3)CC2)nc2ccccc2c1=O [erastin]", "relative cell viability": 0.886},
      {"smiles": "COc1cc(O)c2c(c1)O[C@H](c1ccc(O)cc1)CC2=O", "note": "[Sakuranetin] + CCOc1ccccc1-n1c(C(C)N2CCN(C(=O)COc3ccc(Cl)cc3)CC2)nc2ccccc2c1=O [erastin]", "relative cell viability": 0.527},
      {"smiles": "O=c1c(O[C@@H]2O[C@H](CO)[C@@H](O)[C@H](O)[C@H]2O)c(-c2ccc(O)cc2)oc2cc(O)cc(O)c12", "note": "[Astragalin] + CCOc1ccccc1-n1c(C(C)N2CCN(C(=O)COc3ccc(Cl)cc3)CC2)nc2ccccc2c1=O [erastin]", "relative cell viability": 0.749},
      {"smiles": "O=C(O)c1cc(F)c2nc(N3[C@@H]4CC[C@H]3C[C@@H](OCc3c(-c5ccccc5OC(F)(F)F)noc3C3CC3)C4)sc2c1", "note": "[Tropifexor] + CCOc1ccccc1-n1c(C(C)N2CCN(C(=O)COc3ccc(Cl)cc3)CC2)nc2ccccc2c1=O [erastin]", "relative cell viability": 0.652},
      {"smiles": "CC(C)=CCC[C@](C)(O)[C@H]1CC[C@]2(C)[C@@H]1[C@H](O)C[C@@H]1[C@@]3(C)CC[C@H](O)C(C)(C)[C@@H]3[C@@H](O[C@@H]3O[C@H](CO)[C@@H](O)[C@H](O)[C@H]3O)C[C@]12C", "note": "[Ginsenoside Rh1] + CCOc1ccccc1-n1c(C(C)N2CCN(C(=O)COc3ccc(Cl)cc3)CC2)nc2ccccc2c1=O [erastin]", "relative cell viability": 0.663},
      {"smiles": "CN(C)CCOC(=O)COc1ccc(Cl)cc1", "note": "[Meclofenoxate hydrochloride] + CCOc1ccccc1-n1c(C(C)N2CCN(C(=O)COc3ccc(Cl)cc3)CC2)nc2ccccc2c1=O [erastin]", "relative cell viability": 0.81},
      {"smiles": "CCCCCCCCCCCCCCOc1ccc(C(=O)O)o1", "note": "+ CCOc1ccccc1-n1c(C(C)N2CCN(C(=O)COc3ccc(Cl)cc3)CC2)nc2ccccc2c1=O [erastin]", "relative cell viability": 0.696},
      {"smiles": "Cc1cnc(C(=O)NCCc2ccc(S(=O)(=O)NC(=O)NC3CCCCC3)cc2)cn1", "note": "[Glipizide] + CCOc1ccccc1-n1c(C(C)N2CCN(C(=O)COc3ccc(Cl)cc3)CC2)nc2ccccc2c1=O [erastin]", "relative cell viability": 0.843},
      {"smiles": "CCCc1cc(-c2nc(-c3ccc(NS(C)(=O)=O)cc3)cs2)ccn1", "note": "+ CCOc1ccccc1-n1c(C(C)N2CCN(C(=O)COc3ccc(Cl)cc3)CC2)nc2ccccc2c1=O [erastin]", "relative cell viability": 0.651}
    ]}
  ]
}
